The panel holds about 79,000 compounds, 15% with a hit somewhere; the sample as a whole holds those more often. Unmarked numbers belong to inactive results. Activity calls are given as the source filed them. Rule as the data show it: active = growth inhibition above about 70%; inactive = the rest.
How the values were obtained:
[1] = NCI Yeast Anticancer Drug Screen. Data for the rad50 strain (AID 155);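 also: 0% = growth of vehicle-only cultures of the same strain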; details: S. cerevisiae rad50 strain growth inhibition, stronger effect = higher value
Method in brief: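 Yeast carrying a defined DNA repair defect were exposed to test compounds, and growth was compared with vehicle-treated controls to give percent inhibition.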

[2] = NCI Yeast Anticancer Drug Screen. Data for the mec2-1 strain (AID 157); details: S. cerevisiae mec2-1 strain, stronger effect = higher value
Method in brief: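 Vehicle-treated cultures served as reference for growth inhibition of compound-exposed mec2-1 yeast.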

[3] = NCI Yeast Anticancer Drug Screen. Data for the sgs1 mgt1 strain (AID 161);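 also: 0% = growth of cultures given vehicle only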; details: S. cerevisiae sgs1 mgt1 strain, stronger effect = higher value
Method in brief: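 Test agents were incubated with a DNA-repair-mutant yeast strain. Growth was then read and compared against vehicle-treated controls.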

[4] = NCI Yeast Anticancer Drug Screen. Data for the cln2 rad14 strain (AID 165);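 also: 0% = growth equal to vehicle treated cultures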; details: S. cerevisiae cln2 rad14 strain, stronger effect = higher value
Method in brief: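 Each compound was tested on cln2 rad14 yeast. Inhibition of growth was calculated against vehicle-exposed controls.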

[5] = NCI Yeast Anticancer Drug Screen. Data for the bub3 strain (AID 167); details: S. cerevisiae bub3 mutant strain, stronger effect = higher value
Method in brief: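 Compounds were applied to a genetically altered yeast strain carrying a cell-cycle control defect. Growth inhibition was scored against vehicle-treated controls.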

[6] = NCI Yeast Anticancer Drug Screen. Data for the mlh1 rad18 strain (AID 175); details: S. cerevisiae mlh1 rad18 strain growth inhibition, stronger effect = higher value
Method in brief: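 Vehicle-treated cultures served as the reference for growth inhibition in a yeast strain carrying DNA damage repair alterations exposed to each compound.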

[7] = at 5.0 µM (retest, dose inferred, filed as 0.5)
[8] = at 50.0 µM (retest, dose inferred, filed as 5.0)

Row | Structure (SMILES) | growth inhibition [1, 7] | growth inhibition [1, 8] | growth inhibition ([1]; at 50.0 µM) | growth inhibition [2, 7] | growth inhibition [2, 8] | growth inhibition ([2]; at 50.0 µM) | growth inhibition [3, 7] | growth inhibition [3, 8] | growth inhibition ([3]; at 50.0 µM) | growth inhibition [4, 7] | growth inhibition [4, 8] | growth inhibition ([4]; at 50.0 µM) | growth inhibition [5, 7] | growth inhibition [5, 8] | growth inhibition ([5]; at 50.0 µM) | growth inhibition [6, 7] | growth inhibition [6, 8] | growth inhibition ([6]; at 50.0 µM)
1 | CCN(CC)CCCC(=O)Nc1cc(OC)cc2cccnc12 | 2% | 0% | 3.65% | 15% | -3% | 6.3% | 8% | 1% | -4.7% | 1% | -1% | -2.55% | 1% | -3% | -1.85% | 2% | -1% | 13.4%
2 | CCNc1cc2c3c(c1)CCCN3CCC2 | 15% | 40% | -15.7% | 13% | 27% | -20.7% | 14% | 18% | -1.15% | 20% | 24% | -46.1% | 15% | 30% | -17% | 17% | 51% | -10.7%
3 | Clc1ccc(CSCCc2ccncc2)cc1Cl | -5% | 98% (active) | 98.7% (active) | 0% | 96% (active) | 99% (active) | 5% | 97% (active) | 97.5% (active) | -19% | 95% (active) | 97.6% (active) | 5% | 98% (active) | 98.2% (active) | 4% | 97% (active) | 98.8% (active)
4 | O=C1C(=O)c2ccccc2C(O)=C1C(c1ccccc1)c1ccccc1 | 42% | 82% (active) | 53.5% | 39% | 85% (active) | 66% | 57% | 91% (active) | 82.5% (active) | 27% | 83% (active) | 58.2% | 18% | 83% (active) | 60.6% | 54% | 90% (active) | 62%
5 | S=C(Nc1cc(Cl)cc(Cl)c1)SCc1ccccc1 | 33% | 78% (active) | 99.1% (active) | 25% | 54% | 99.5% (active) | 30% | 74% (active) | 99.2% (active) | -9% | 48% | 98.7% (active) | 4% | 68% | 99.2% (active) | 31% | 82% (active) | 99.3% (active)
6 | O=C1CCC(Cc2ccc(I)cc2)C(=O)N1 (configuration not stated) | -5% | 3% | -2.9% | 1% | 6% | -12.7% | -11% | 68% | 66.3% | -5% | 7% | -63.8% | -6% | -5% | -54.2% | -6% | 1% | -4.6%
7 | CCCCCCC1CCC(CCCCCCCC(=O)N2CCN(C)CC2)C(C/C=C/CCCCCCCC(=O)N2CCN(C)CC2)C1CCCCC (configuration not stated) | 3% | 93% (active) | 98.8% (active) | -1% | 75% (active) | 99.3% (active) | 1% | 70% (active) | 99.3% (active) | -1% | 84% (active) | 92.6% (active) | 4% | 90% (active) | 98.7% (active) | 6% | 95% (active) | 98.9% (active)
8 | COC(=O)C1=CCC[C@H]2C1(C)CCC(C)C21CC(c2ccoc2)OC1=O (some centres not stated) | -8% | 75% (active) | 50.5% | 8% | 85% (active) | 55.6% | 10% | 90% (active) | 72.2% (active) | -16% | 14% | 28.9% | -8% | 83% (active) | 67.2% | 10% | 87% (active) | 76.2% (active)
9 | O=C(Sc1ccccc1)C1OC12CCCCC2 (configuration not stated) | -160% | -116% | 50.5% | -48% | -44% | 31.2% | -68% | -47% | 63.8% | -62% | -75% | -8.05% | -65% | -57% | 8.8% | -122% | -90% | 50.1%

Source: PubChem BioAssay (NCI)
